Screening results as filed in PubChem.
Only some compounds are listed: those with a hit (about 21% of all), similar ones and a draw of the others.
Cycloheximide cs: Cycloheximide Counterscreen for Small Molecule Inhibitors of Shiga Toxin. cell reporter, cycloheximide protein synthesis inhibition counterscreen. max response, %. actives 12% (n = 300,000). AID 2314, 2010; in the data active = max response mostly above about 13%, no sharp cut-off; inactive = mostly below about 14%; note: read at 38.3 µM for the half of the compounds with a filed dose; 0% is about no effect
Pf growth 96h: Primary qHTS for delayed death inhibitors of the malarial parasite plastid, 96 hour incubation; P. falciparum luciferase reporter growth, 96 h; Potency, µM (doses to about 28.7 µM), for the others: at the top dose activity change, negative = inhibition, actives largely listed as inhibitors; actives 6.9% (n = 320,000); AID 504834, 2011; note: potency is the fitted concentration of half-maximal effect; % is set by controls: 0 for no effect and ±100 for the full control effect
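P. falciparum expressing integrated firefly luciferase grown in erythrocytes (2% hematocrit, 0.05% parasitemia final) with compounds for 96 hours at 37 C, 5% CO2. Growth inhibition read as loss of luminescence after adding luciferase detection reagent.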
Pf growth 48h: Primary qHTS for delayed death inhibitors of the malarial parasite plastid, 48 hour incubation; P. falciparum luciferase growth in erythrocytes, 48 h; actives 5.9% (n = 310,000); Potency, µM (series often up to 28.7 µM), without a hit: at the top dose activity change, negative = inhibition, actives largely listed as inhibitors; note: potency is the fitted concentration of half-maximal effect; % is set by controls: 0 for no effect and ±100 for the full control effect
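Erythrocytes infected with P. falciparum carrying an integrated firefly luciferase reporter (2% hematocrit, 0.1% parasitemia final) were exposed to compounds in RPMI 1640 with 0.5% Albumax at 37 C, 5% CO2. Growth inhibition was scored as reduced luminescence.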
Shiga inhibitor: A qHTS for Small Molecule Inhibitors of Shiga Toxin; Vero cells, Shiga toxin protein synthesis inhibition reporter; inhibition, % at 38.7 µM; actives 9.2% (n = 290,000); in the data active = inhibition mostly above about 28%, no sharp cut-off; inactive = mostly below about 43%; note: 0% is about no effect
HCV inhibitor: qHTS Assay for Inhibitors of Hepatitis C Virus (HCV); actives 3.4% (n = 340,000); Potency, µM (titrated, usually from 41.8 µM), for the others: at the top dose activity change, negative = inhibition, hits mostly inhibitors; Huh7.5.1 HCVcc-Cre infection, luciferase reporter, 44 h; note: potency is the fitted concentration of half-maximal effect; % is set by controls: 0 for no effect and ±100 for the full control effect
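HCVcc-Cre virus at an moi near 0.5 was added right after compound to cells cultured 4 h from seeding (1,000 cells/well). Luciferase activity was determined 44 h later, 15 min after substrate addition at RT.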
AMA1 RON2 block: qHTS for Inhibitors of AMA1-RON; Towards Development of Antimalarial Drug Lead: Primary Screen; Plasmodium falciparum AMA1 (3D7) - RON2 peptide interaction; AID 720542, 2013; actives 0.2% (n = 360,000); Potency, µM (top dose mostly 58.2 µM), inactives show at the highest dose activity change, negative = inhibition, hits mostly inhibitors; AlphaScreen AMA1-biotinylated RON2 peptide binding;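 note: potency is the fitted concentration of half-maximal effect; 0% = vehicle wells and -100% = peptide control; nearly all actives have a fitted effect of over 45% in size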
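AMA1 (3D7) with his tag at 25 nM final met compounds first, then biotinylated RON2 peptide at 25 nM; detection used donor plus acceptor beads, 10 µg/mL apiece, read by AlphaScreen after 30 min at room temperature.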
Starred values were filed as active, the others as inactive; i = inactive; ? = inconclusive; nt = not tested or not shown; [ ] = dose if it differs, or a comment. Unless noted, calls come from the whole dose curve; as a rule, active = well fitted curve in the direction sought with a large enough effect; inconclusive = small, poorly fitted or top-dose-only effect, or another doubt; inactive = no such curve, though single readings can be large; an effect the other way counts as inactive or inconclusive.

SMILES | Cycloheximide cs | Pf growth 96h | Pf growth 48h | Shiga inhibitor | HCV inhibitor | AMA1 RON2 block
C[C@@H]1CN([C@@H](C)CO)C(=O)Cc2cc(NC(=O)C3CCCCC3)ccc2O[C@H]1CN(C)S(=O)(=O)c1ccccc1 | nt | nt | nt | nt | -7% | -2%
CCC(C)(C)c1ccc(Oc2ccc(N)cc2)cc1 | -6 | ? | ? | -32 | 4.5µM* | ?
COc1ccc(OCCC(=O)Nc2ccc(S(N)(=O)=O)cc2)cc1 | -4 | 23% | 4% | -12 | ? | 9%
Cc1ccc(OCCCCN2CCCCC2)c(C)c1 | 0 | ? | 43% | -3 | 16% | 9%
Cc1ccc2c(c1)CC(C)N2S(=O)(=O)c1nnc(NC(=O)CC(C)C)s1 (centres undefined) | -1 | 90% | ? | -2 | 8% | -6%
CCCCN1CC(COCc2ccccc2)Oc2cccc(Oc3ccc(OC)cc3)c2S1(=O)=O (centres undefined) | nt | nt | nt | nt | ? | 0%
O=C(CC(C(=O)O)c1cccc(Cl)c1Cl)c1ccccc1 (centres undefined) | -3 | 24% | 19% | -6 | 15% | -4%
Nc1nonc1-n1nnc(C(=O)N/N=C/c2cc(Br)cs2)c1-c1ccccc1 | -2 | -29% | ? | -4 | -11% | 37%
Oc1oc(-c2ccccc2)nc1C=Nc1ccccc1 | 46* | 38% | 12% | 115* | 10% | -8%
COc1ccc(CCNC(=O)CCCc2ccccc2)cc1 | 1 | 10µM* | 7% | nt | -18% | 4%
CCCCN(C)CCCNC(=O)c1cc(=O)[nH]c2ccc(S(=O)(=O)N3CCCCC3C)cc12 (centres undefined) | 1 | 38% | -4% | -6 | 12% | -1%
Oc1ccccc1-c1ccccc1 | nt | -5% | -8% | nt | nt | nt
CCSc1ccc(/C(N)=N/OC(=O)c2cccs2)cn1 | 46* | 99% | 91% | 88* | 13% | 10%
COCCn1nnnc1C(c1cccs1)N1CCN(c2cccc(C(F)(F)F)c2)CC1 (centres undefined) | -2 | nt | ? | -17 | -11% | -20%
O=C(/C=C/c1ccc2c(c1)OCO2)N1CCCCC1 | 39* | ? | 155% | 45* | 26% | -8%
CCOC(=O)C1(C)CCCCCN1C(=O)c1ccc(C(F)(F)F)nc1C (centres undefined) | nt | nt | nt | nt | nt | 14%
Cc1cccc(N2CCN(C(=O)COc3noc4nc(C)cc(C)c34)CC2C)c1 (centres undefined) | nt | nt | nt | nt | nt | -4%
O=C(CNC(=O)c1ccccc1Cl)OCC(=O)N1CCc2ccccc21 | 41* | 213% | 287% | 127* | 13% | -1%
O=S(=O)(CCN1CCOCC1)c1ccc(OC(F)(F)F)cc1 | -7 | 0% | 17% | -6 | -12% | 3%
CCN(CC)c1ccc(S(=O)(=O)N2CCOCC2)cc1NC(=O)CSc1nncs1 | nt | ? | ? | nt | -1% | -9%
Cc1cc(SCC(=O)Nc2cccc(S(=O)(=O)NC3=NCCCCC3)c2)c(C)cc1Br | -6 | -35% | -14% | -1 | -20% | 2%
CN(C)S(=O)(=O)c1cccc(C(=O)NC2CCSc3ccccc32)c1 (centres undefined) | -1 | 12µM* | ? | -12 | -4% | -5%
S=C(Nc1cccc(Cl)c1)Nc1ccccc1Oc1ccccc1 | -2 | 12µM* | 21% | -7 | ? | -10%
CCCCCc1nnc(NC(=O)C2=COCCO2)s1 | nt | 75% | 77% | nt | -6% | -7%
COc1ccc(NC(=O)NNS(=O)(=O)c2ccc(OC)c(OC)c2)c(OC)c1 | 0 | -26% | 34% | 7 | 19% | 11%
SMILES | Cycloheximide cs | Pf growth 96h | Pf growth 48h | Shiga inhibitor | HCV inhibitor | AMA1 RON2 block
Cc1ccc(C(C#N)c2ccc3c(C(F)(F)F)cc(C(F)(F)F)nc3n2)cc1 (centres undefined) | -3 | 1.7µM* | ? | -17 | 10µM* | ?
O=C(Nc1ccc(F)c(Cl)c1)c1cc(C2CCCCN2C(=O)c2cccs2)on1 (centres undefined) | nt | nt | nt | nt | nt | 10%
CC(C)CC1C(=O)N(Cc2cn(CC3CCCCC3)nn2)CCS(=O)(=O)N1Cc1ccc(-c2ccc(F)nc2)cc1 (centres undefined) | nt | nt | nt | nt | nt | 9%
Cc1c(C(=O)OCC(=O)c2ccc3c(c2)OCCO3)oc2ccccc12 | 36* | ? | 12% | 59* | ? | 1%
COc1cc(C(=O)NCC(=O)Nc2c(C)cccc2C)ccc1OCC(=O)N1CCOCC1 | nt | nt | nt | nt | -5% | 8%
CCOC(=O)N1CCN(C(=O)CSCc2ccccc2C)CC1 | 37* | 5% | 13% | 60* | -3% | 10%
O=C(CSc1ncnc2nc[nH]c12)c1ccc2ccccc2c1 | 33* | 5.2µM* | 22% | 42* | -10% | -17%
N/C(=N\OC(=O)c1ccc(Cl)cc1Cl)c1cccnc1 | 35* | 4.7µM* | -36% | 91* | ? | 1%
N#Cc1c(NC(=O)c2ccccc2)sc2c1CCC2 | 46* | 258% | nt | 196* | ? | -5%
O=C(Nc1ccc(C2=NCCN2)cc1)c1ccc(Cl)c(C(=O)Nc2ccc(C3=NCCN3)cc2)c1 | -2 | 0.21µM* | 2.3µM* | -7 | nt | nt
CC(C)NC(=O)C(C)Oc1ccc(S(=O)(=O)NCc2ccc3c(c2)OCO3)cc1 (centres undefined) | -2 | 38% | ? | nt | -12% | -10%
CC(=O)c1ccc2c(c1)C1C=CCC1C(C(=O)O)N2 (centres undefined) | 5 | 22% | 33% | -2 | -6% | 4µM*
Cc1cc(Cl)ccc1OCC(=O)N(Cc1cccs1)C1CCS(=O)(=O)C1 (centres undefined) | 0 | ? | -11% | 14 | 3% | -13%
N#CCC(=O)Nc1ccc(C(=O)OCC(=O)NCc2ccc3c(c2)OCO3)cc1 | nt | ? | 8.3µM* | nt | 7% | -1%
CCOC(=O)c1ccc(NC(=O)CSc2nc3c(c(=O)n2CC)SC(C)C3)cc1 (centres undefined) | -2 | 9.3µM* | 10µM* | -3 | ? | -16%
CCCCC1=CC2=CC(=O)C(C)(OC(=O)CC)C(=O)C2=CN1Cc1ccccc1 (centres undefined) | -5 | ? | ? | -8 | -7% | -12%
COCc1cc(N2CCOCC2)nc(SCc2ccc(Cl)cc2)n1 | -6 | 18% | 7% | -7 | -17% | 26%
Cc1cc(C)c2cc(C(=O)Nc3ccccc3)[nH]c2c1 | 42* | 8.3µM* | ? | 72* | ? | -7%
COC(=O)c1ccc(C2Nc3ccc(/C(C)=N/NC(=O)C(OC)c4ccccc4)cc3C3C=CCC32)cc1 (centres undefined) | -4 | 4.1µM* | ? | 1 | -21% | -14%
CCN(CC)C(=O)C1=C(C)N(Cc2ccccc2)C(=O)C(CC(=O)NCc2ccco2)C1 (centres undefined) | nt | nt | nt | nt | nt | 0%
O=C(CN1C(=O)CSc2ccc(S(=O)(=O)N3CCCCC3)cc21)NCc1ccccc1Cl | 4 | 31% | ? | -4 | -19% | -7%
COc1ccc(-c2nc(N3CCN(S(=O)(=O)c4ccccc4)CC3)c3ccccc3n2)cc1 | 18 | nt | nt | 48 | nt | nt
CC1(Cc2cccc(C(F)(F)F)c2)C(=O)Nc2ccc(-c3ccc(F)c(Cl)c3)cc21 (centres undefined) | nt | nt | nt | nt | nt | 0%
